Results on ten compounds are retold here after PubChem BioAssay (NCI).

The panel holds about 83,000 compounds, 20% with a hit somewhere; the sample as a whole holds those more often.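 Compound tested at a single concentration for 48 hours in 96-well plates; a percent growth value below 10 was scored as active.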 Unmarked numbers belong to inactive results. Calls of active or inactive are those of the source.

What all share (experiment): NCI-60 one-dose screen, 48 h (100 = growth as untreated, 0 = no growth, -100 = all killed)
One assay deals with EKVX NSCLC. The note with it: 10 µM unless noted.
The next assay deals with UO-31 renal. Conditions: 10 µM unless noted.
Another assay concerns TK-10 renal. Conditions: 10 µM unless noted.
The test system of the next assay is ACHN renal. Conditions: 10 µM unless noted.
A further assay concerns CAKI-1 renal. The note with it: 10 µM unless noted.
The test system of the next assay is A498 renal. Conditions: 10 µM unless noted.
The next assay relates to CCRF-CEM leukemia. Conditions: 10 µM unless noted.
For another assay, the system named is MOLT-4 leukemia. The note with it: 10 µM unless noted.
The next assay deals with SR leukemia. Conditions: 10 µM unless noted.
Another assay deals with RPMI-8226 leukemia. The note with it: 10 µM unless noted.
The test system of the next assay is OVCAR-8 ovarian. Conditions: 10 µM unless noted.
The next assay has as its system OVCAR-5 ovarian. The note with it: 10 µM unless noted.
Another assay concerns OVCAR-4 ovarian. The note with it: 10 µM unless noted.
The next assay concerns SK-OV-3 ovarian. Conditions: 10 µM unless noted.
The test system of a further assay is IGROV1 ovarian. Conditions: 10 µM unless noted.
The subject of another assay is OVCAR-3 ovarian. Conditions: 10 µM unless noted.
The subject of the next assay is HS 578T breast. The note with it: 10 µM.
The test system of a further assay is NCI/ADR-RES ovarian. Conditions: 10 µM unless noted.
The test system of the next assay is SN12C renal. Conditions: 10 µM unless noted.

For the compound `COc1ccc(/C=C2\Cc3c(Br)cccc3C2=O)c(OC)c1`, the growth is 59.8% in the assay with EKVX NSCLC; 78.3% with UO-31 renal; 90.6% with TK-10 renal; 59.8% in the assay on ACHN renal; 79.4% in the assay on CAKI-1 renal; 83.1% with A498 renal. The growth was 97.8% with CCRF-CEM leukemia; 94.1% in the assay with MOLT-4 leukemia; 52.2% in the assay on SR leukemia; 60.9% in the assay on RPMI-8226 leukemia; 80.8% with OVCAR-8 ovarian; 85.3% in the assay on OVCAR-5 ovarian. Moreover, the growth in the assay with OVCAR-4 ovarian is 72.1%; with SK-OV-3 ovarian, 80.8%; with IGROV1 ovarian, 74.1%; in the assay on OVCAR-3 ovarian it was 67.2%; in the assay on HS 578T breast, 80.5%; in the assay on NCI/ADR-RES ovarian it was 50.1%.

In the case of `C1=C\CCCCN2CC[C@H]3[C@H](CCCC/C=C\CCCN4C[C@@H](CCCCC/1)C[C@@H]3C4)C2`, the growth in the assay with EKVX NSCLC was 108%; in the assay on SN12C renal, 81.2%; in the assay on UO-31 renal, 14.6%; with TK-10 renal it was 109%; in the assay on ACHN renal it was 23.4%; in the assay with A498 renal, -11.8% (active). In addition, the growth was 7.61% (active) in the assay with CCRF-CEM leukemia; 77.4% in the assay on OVCAR-8 ovarian; 87.6% in the assay on OVCAR-5 ovarian; 74.2% in the assay on OVCAR-4 ovarian; 83.9% with SK-OV-3 ovarian; -11.3% (active) with IGROV1 ovarian. Moreover, the growth was 49.1% in the assay with OVCAR-3 ovarian, 9.63% (active) in the assay on HS 578T breast and 77.5% in the assay with NCI/ADR-RES ovarian.

Regarding `Nc1nc2c(c3ncccc13)C(c1ccccc1)Cc1ncccc1-2` (stereo not given), the growth is 78.8% in the assay on EKVX NSCLC; 61.1% with UO-31 renal; 89.9% with TK-10 renal; 84.4% in the assay on ACHN renal; 77.2% in the assay with CAKI-1 renal; 78.2% in the assay with A498 renal. Also, the growth is 72.3% in the assay with CCRF-CEM leukemia; 65.8% with MOLT-4 leukemia; 40.7% in the assay with SR leukemia; 87.4% with RPMI-8226 leukemia; 93.5% in the assay on OVCAR-8 ovarian; 92.8% in the assay with OVCAR-5 ovarian. The growth is 94.1% with OVCAR-4 ovarian; 87.3% with SK-OV-3 ovarian; 63.3% in the assay with IGROV1 ovarian; 62.2% in the assay on OVCAR-3 ovarian; 87.2% with HS 578T breast; 67.7% in the assay on NCI/ADR-RES ovarian.

For `O=C1/C(=C\c2cccn2C(=O)c2ccccc2)c2ccccc2N1c1c(Cl)cccc1Cl`, the growth in the assay on EKVX NSCLC was 80.5%; in the assay on UO-31 renal, 66.8%; with TK-10 renal, 86.4%; with ACHN renal it was 79%; in the assay on CAKI-1 renal it was 87.8%; in the assay on A498 renal, 90.4%. Besides, the growth in the assay with CCRF-CEM leukemia was 14.3%; in the assay with MOLT-4 leukemia it was 27.9%; with SR leukemia it was 25%; in the assay with RPMI-8226 leukemia, 69.6%; in the assay on OVCAR-8 ovarian, 87%; in the assay on OVCAR-5 ovarian it was 87.9%. The growth with OVCAR-4 ovarian was 59.4%; in the assay on SK-OV-3 ovarian, 95%; with IGROV1 ovarian it was 71.2%; with OVCAR-3 ovarian, 70.4%; in the assay with HS 578T breast it was 95.6%; in the assay with NCI/ADR-RES ovarian, 82.2%.

Turning to `CC1(C)C(N(O)C(=O)Nc2ccc(Cl)cc2)N(c2ccc(Cl)cc2)C(=O)N1CC(=O)N/N=C/C=C/c1ccc([N+](=O)[O-])o1` (stereo not given), the growth in the assay on EKVX NSCLC was 29.8%; in the assay on SN12C renal, -21.4% (active); in the assay on UO-31 renal it was 12.8%; with TK-10 renal it was 4.58% (active); with ACHN renal, 9.18% (active); in the assay with MOLT-4 leukemia, -21.5% (active). The growth is -13.1% (active) with SR leukemia; -23.7% (active) in the assay on RPMI-8226 leukemia; 3.32% (active) in the assay with OVCAR-8 ovarian; 6.4% (active) in the assay on OVCAR-5 ovarian; 14.9% with OVCAR-4 ovarian; 57.8% in the assay on SK-OV-3 ovarian. In addition, the growth in the assay with IGROV1 ovarian was -5.58% (active); in the assay with OVCAR-3 ovarian, -26.8% (active); with HS 578T breast, -11.4% (active); in the assay on NCI/ADR-RES ovarian, 95%.

Regarding `CC(=O)[C@@]1(O)[C@H](C)C[C@H]2[C@@H]3C=C(C)C4=Cc5c(cnn5-c5ccccc5)C[C@]4(C)[C@H]3[C@@H](O)C[C@@]21C`, the growth in the assay on EKVX NSCLC is 13.2%; in the assay with SN12C renal, 41.3%; in the assay on UO-31 renal, -4.99% (active); with TK-10 renal it was 34.5%; in the assay with ACHN renal it was 42.3%; with A498 renal, -16.8% (active). The growth in the assay with CCRF-CEM leukemia was -28% (active); with OVCAR-8 ovarian it was 37.3%; in the assay with OVCAR-5 ovarian, 40.6%; with OVCAR-4 ovarian it was 56.5%; in the assay with SK-OV-3 ovarian, 38.7%; with IGROV1 ovarian, -16.8% (active). The growth is 8.02% (active) in the assay on OVCAR-3 ovarian, 5.32% (active) in the assay with HS 578T breast and 27.1% with NCI/ADR-RES ovarian.

For the compound `CN(C)CCOc1nc2c3cccnc3cc(-c3cccc(Cl)c3)c2c2ncccc12`, the growth in the assay on EKVX NSCLC was 34.3%; with UO-31 renal, 38.2%; in the assay with TK-10 renal, 28.5%; in the assay with ACHN renal it was 6.48% (active); in the assay on CAKI-1 renal it was 28.1%; with A498 renal it was 43.7%. For the same compound, the growth in the assay with CCRF-CEM leukemia was 6.83% (active); in the assay on MOLT-4 leukemia, -9.06% (active); in the assay on SR leukemia it was 0.455% (active); with RPMI-8226 leukemia, -21.6% (active); in the assay with OVCAR-8 ovarian, 14.7%; with OVCAR-5 ovarian it was 45.5%. Further, the growth with OVCAR-4 ovarian is 20.6%; with SK-OV-3 ovarian, 45%; in the assay on IGROV1 ovarian, 30.9%; in the assay on OVCAR-3 ovarian it was 17.8%; in the assay on HS 578T breast, 43.1%; with NCI/ADR-RES ovarian, 18.7%.

With `CCOC(=O)C(=CNc1ccccc1Cl)C(=O)OCC`, the growth was 106% in the assay with EKVX NSCLC; 101% with SN12C renal; 89.1% in the assay on UO-31 renal; 99.3% with TK-10 renal; 79.2% in the assay on ACHN renal; 5.74% (active) in the assay with A498 renal. Besides, the growth with CCRF-CEM leukemia was 85.8%; in the assay with OVCAR-8 ovarian it was 91.4%; with OVCAR-5 ovarian, 100%; in the assay on OVCAR-4 ovarian, 91.7%; with SK-OV-3 ovarian, 113%; in the assay with IGROV1 ovarian, 91.1%. For the same compound, the results for the growth with HS 578T breast and in the assay with NCI/ADR-RES ovarian were 129% and 91.4%, respectively.

`O=C(O)Cn1ccc2ccccc21`: the growth is 102% with EKVX NSCLC; 113% with SN12C renal; 76.4% in the assay with UO-31 renal; 153% in the assay with TK-10 renal; 99.9% in the assay on ACHN renal; 110% in the assay with A498 renal. The growth in the assay with CCRF-CEM leukemia is 98.4%; in the assay with OVCAR-8 ovarian it was 92.6%; with OVCAR-5 ovarian it was 100%; in the assay with OVCAR-4 ovarian, 97.8%; in the assay on SK-OV-3 ovarian, 134%; in the assay on IGROV1 ovarian, -6.06% (active). The growth in the assay with OVCAR-3 ovarian is 104%; in the assay on HS 578T breast, 108%; in the assay on NCI/ADR-RES ovarian it was 103%.

Take `CC(=O)OC1Oc2cc(C)c(C)cc2-c2oc(=O)c(-c3ccc(F)cc3)cc21` (stereo not given): the growth in the assay on EKVX NSCLC was 81.7%; in the assay on SN12C renal, 83.2%; with UO-31 renal, 62.2%; in the assay with TK-10 renal, 120%; in the assay with ACHN renal, 89.5%; in the assay with A498 renal, 47.9%. Further, the growth is 36% in the assay on CCRF-CEM leukemia; 81.9% in the assay with OVCAR-8 ovarian; 86.2% with OVCAR-5 ovarian; 73.2% in the assay with OVCAR-4 ovarian; 79.1% in the assay with SK-OV-3 ovarian; 54.4% in the assay on IGROV1 ovarian. The growth in the assay on NCI/ADR-RES ovarian was 28.5%.
